# Measured values published in article PMC7862700, “An all-to-all approach to the identification of sequence-specific readers for epigenetic DNA modifications on cytosine”.
# How the values were obtained:
# Assay in all cases: DAPPL (digital affinity profiling via proximity ligation, sequencing); 10 mM Tris-HCl pH 7.5, 50 mM NaCl, 1 mM DTT, 4% glycerol, room temperature, 30 min; GST-TFs on glutathione beads, 16-mer random dsDNA library, 0.1% formaldehyde crosslink after washing; high values mean tight binding
# FLI1 = target: T1, FLI1 (Homo sapiens, UniProt Q01543 1-452); conditions: protein: recombinant; tags: N-terminal GST; dsDNA, one strand shown
# T1 sequence: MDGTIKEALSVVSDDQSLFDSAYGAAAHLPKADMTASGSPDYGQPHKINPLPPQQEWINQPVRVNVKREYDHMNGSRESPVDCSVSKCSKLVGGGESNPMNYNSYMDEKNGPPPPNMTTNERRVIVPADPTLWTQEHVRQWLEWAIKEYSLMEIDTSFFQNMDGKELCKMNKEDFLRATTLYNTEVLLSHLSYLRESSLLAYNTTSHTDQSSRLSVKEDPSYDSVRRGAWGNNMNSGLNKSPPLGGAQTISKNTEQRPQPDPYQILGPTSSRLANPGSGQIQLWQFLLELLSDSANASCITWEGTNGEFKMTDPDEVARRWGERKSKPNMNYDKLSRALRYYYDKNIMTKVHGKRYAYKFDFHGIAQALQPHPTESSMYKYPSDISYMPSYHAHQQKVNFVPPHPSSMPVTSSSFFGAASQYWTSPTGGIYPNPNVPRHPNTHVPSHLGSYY
# Summary of the method: (§1)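 Human transcription factors fused to GST were expressed in yeast, captured on glutathione beads, given DNA barcodes and pooled with a GST-only negative control. Pools were incubated with 200 nmole of a 16-mer random double-stranded DNA library in Tris/NaCl/DTT/glycerol buffer at room temperature for 30 min. They were then washed, crosslinked with 0.1% formaldehyde, proximity-ligated (BsaI/T4 ligase, 1 h, 37 °C), PCR-amplified and sequenced on an Illumina NextSeq500. Binding signal is each 6-mer's read frequency for a factor divided by its frequency for the GST control.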
# ELK1 = target: T2, ELK1 (Homo sapiens, UniProt P19419 1-428); conditions: protein: recombinant; tags: N-terminal GST; dsDNA, one strand shown
# T2 sequence: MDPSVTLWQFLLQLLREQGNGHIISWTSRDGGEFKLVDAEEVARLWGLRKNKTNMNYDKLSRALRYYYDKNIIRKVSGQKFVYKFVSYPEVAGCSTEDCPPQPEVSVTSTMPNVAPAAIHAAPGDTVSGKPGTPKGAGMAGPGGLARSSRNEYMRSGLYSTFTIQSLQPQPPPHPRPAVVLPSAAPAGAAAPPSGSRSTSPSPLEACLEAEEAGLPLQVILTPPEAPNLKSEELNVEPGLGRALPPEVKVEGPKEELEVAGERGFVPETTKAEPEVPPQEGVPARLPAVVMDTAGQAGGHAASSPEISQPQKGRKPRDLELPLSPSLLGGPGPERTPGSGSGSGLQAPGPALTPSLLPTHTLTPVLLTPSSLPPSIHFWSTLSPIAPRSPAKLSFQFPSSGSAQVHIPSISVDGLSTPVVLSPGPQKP
# Summary of the method: as §1
# GABPA = target: T3, GABPA (Homo sapiens, UniProt Q06546 1-454); conditions: protein: recombinant; tags: N-terminal GST; dsDNA, one strand shown
# T3 sequence: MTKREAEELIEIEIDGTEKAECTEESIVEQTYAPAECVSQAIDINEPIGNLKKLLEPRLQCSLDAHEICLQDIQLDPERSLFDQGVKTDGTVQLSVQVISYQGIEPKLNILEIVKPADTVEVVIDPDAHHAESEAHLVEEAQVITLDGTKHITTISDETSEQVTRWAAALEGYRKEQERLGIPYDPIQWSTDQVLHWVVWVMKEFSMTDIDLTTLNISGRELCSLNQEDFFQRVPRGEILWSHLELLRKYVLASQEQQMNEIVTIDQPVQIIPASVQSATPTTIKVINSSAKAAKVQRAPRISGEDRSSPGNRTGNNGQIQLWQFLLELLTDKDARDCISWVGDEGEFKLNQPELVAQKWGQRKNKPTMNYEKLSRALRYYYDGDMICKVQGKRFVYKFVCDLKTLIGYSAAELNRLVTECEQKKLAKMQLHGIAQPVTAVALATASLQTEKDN
# Summary of the method: as §1
# ERG = target: T4, ERG (Homo sapiens, UniProt P11308 1-479); conditions: protein: recombinant; tags: N-terminal GST; dsDNA, one strand shown
# T4 sequence: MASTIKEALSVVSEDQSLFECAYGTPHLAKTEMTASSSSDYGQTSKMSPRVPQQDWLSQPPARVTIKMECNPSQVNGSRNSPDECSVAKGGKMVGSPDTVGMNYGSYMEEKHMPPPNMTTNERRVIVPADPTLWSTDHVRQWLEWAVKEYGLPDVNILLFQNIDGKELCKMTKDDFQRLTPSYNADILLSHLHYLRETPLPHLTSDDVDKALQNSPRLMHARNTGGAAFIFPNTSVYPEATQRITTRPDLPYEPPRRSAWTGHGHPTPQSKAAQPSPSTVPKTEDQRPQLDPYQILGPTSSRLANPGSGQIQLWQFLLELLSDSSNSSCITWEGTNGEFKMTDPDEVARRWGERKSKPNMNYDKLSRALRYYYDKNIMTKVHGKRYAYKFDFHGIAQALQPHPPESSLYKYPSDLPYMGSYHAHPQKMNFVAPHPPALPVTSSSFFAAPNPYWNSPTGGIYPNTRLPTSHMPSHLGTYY
# Summary of the method: as §1
# ELF1 = ELF1 (Homo sapiens, UniProt P32519 1-619); conditions: protein: recombinant; tags: N-terminal GST; dsDNA, one strand shown
# Summary of the method: as §1
# EHF = target: T5, EHF (Homo sapiens, UniProt Q9NZC4 1-300); conditions: protein: recombinant; tags: N-terminal GST; dsDNA, one strand shown
# T5 sequence: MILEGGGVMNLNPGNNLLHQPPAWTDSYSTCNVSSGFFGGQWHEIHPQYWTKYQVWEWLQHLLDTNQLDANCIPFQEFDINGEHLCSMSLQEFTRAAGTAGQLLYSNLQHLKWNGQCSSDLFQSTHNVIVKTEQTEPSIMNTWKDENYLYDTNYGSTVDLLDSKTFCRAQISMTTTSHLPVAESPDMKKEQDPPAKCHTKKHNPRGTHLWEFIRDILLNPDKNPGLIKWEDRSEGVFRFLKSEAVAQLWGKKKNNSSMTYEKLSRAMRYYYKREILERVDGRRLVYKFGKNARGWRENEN
# Summary of the method: as §1
# SPI1 = SPI1 (Homo sapiens, UniProt P17947 1-270); conditions: protein: recombinant; tags: N-terminal GST; dsDNA, one strand shown
# Summary of the method: as §1
# SPIB = SPIB (Homo sapiens, UniProt Q01892 1-262); conditions: protein: recombinant; tags: N-terminal GST; dsDNA, one strand shown
# Summary of the method: as §1
# ELK3 = target: T6, ELK3 (Homo sapiens, UniProt P41970 1-407); conditions: protein: recombinant; tags: N-terminal GST; dsDNA, one strand shown
# T6 sequence: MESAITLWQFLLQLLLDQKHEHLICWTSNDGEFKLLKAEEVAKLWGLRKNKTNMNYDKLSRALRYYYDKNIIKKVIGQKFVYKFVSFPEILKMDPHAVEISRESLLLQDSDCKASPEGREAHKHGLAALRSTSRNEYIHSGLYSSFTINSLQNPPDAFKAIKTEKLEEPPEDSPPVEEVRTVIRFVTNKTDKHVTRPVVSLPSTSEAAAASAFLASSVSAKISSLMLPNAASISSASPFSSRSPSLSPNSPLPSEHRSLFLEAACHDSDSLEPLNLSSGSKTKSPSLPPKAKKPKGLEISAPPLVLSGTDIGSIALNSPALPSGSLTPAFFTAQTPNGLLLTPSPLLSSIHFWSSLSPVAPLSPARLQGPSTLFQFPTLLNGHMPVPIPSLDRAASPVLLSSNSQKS
# Summary of the method: as §1
# FEV = target: T7, FEV (Homo sapiens, UniProt Q99581 1-238); conditions: protein: recombinant; tags: N-terminal GST; dsDNA, one strand shown
# T7 sequence: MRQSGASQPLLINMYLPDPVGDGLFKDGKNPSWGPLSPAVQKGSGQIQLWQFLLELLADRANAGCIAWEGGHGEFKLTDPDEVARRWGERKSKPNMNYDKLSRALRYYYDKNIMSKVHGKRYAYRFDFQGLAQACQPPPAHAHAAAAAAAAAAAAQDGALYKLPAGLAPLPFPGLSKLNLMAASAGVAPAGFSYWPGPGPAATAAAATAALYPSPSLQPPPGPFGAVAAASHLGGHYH
# Summary of the method: as §1
# ETV5 = ETV5 (Homo sapiens, UniProt P41161 1-510); conditions: protein: recombinant; tags: N-terminal GST; dsDNA, one strand shown
# Summary of the method: as §1
# HSF1 = HSF1 (Homo sapiens, UniProt Q00613 1-529); conditions: protein: recombinant; tags: N-terminal GST; chain copies: 3; dsDNA, one strand shown
# Summary of the method: as §1
# SPIC = target: T8, SPIC (Homo sapiens, UniProt Q8N5J4 1-248); conditions: protein: recombinant; tags: N-terminal GST; dsDNA, one strand shown
# T8 sequence: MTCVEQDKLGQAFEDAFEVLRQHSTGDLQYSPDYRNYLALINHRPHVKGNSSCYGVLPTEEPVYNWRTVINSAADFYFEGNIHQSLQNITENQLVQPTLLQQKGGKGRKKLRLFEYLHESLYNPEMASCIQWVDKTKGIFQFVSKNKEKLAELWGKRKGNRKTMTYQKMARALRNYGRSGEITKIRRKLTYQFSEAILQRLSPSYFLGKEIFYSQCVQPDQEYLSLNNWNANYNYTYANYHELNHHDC
# Summary of the method: as §1
# ELF4 = ELF4 (Homo sapiens, UniProt Q99607 1-663); conditions: protein: recombinant; tags: N-terminal GST; dsDNA, one strand shown
# Summary of the method: as §1
# ELK4 = target: T9, ELK4 (Homo sapiens, UniProt P28324-2 1-405); conditions: protein: recombinant; tags: N-terminal GST; dsDNA, one strand shown
# T9 sequence: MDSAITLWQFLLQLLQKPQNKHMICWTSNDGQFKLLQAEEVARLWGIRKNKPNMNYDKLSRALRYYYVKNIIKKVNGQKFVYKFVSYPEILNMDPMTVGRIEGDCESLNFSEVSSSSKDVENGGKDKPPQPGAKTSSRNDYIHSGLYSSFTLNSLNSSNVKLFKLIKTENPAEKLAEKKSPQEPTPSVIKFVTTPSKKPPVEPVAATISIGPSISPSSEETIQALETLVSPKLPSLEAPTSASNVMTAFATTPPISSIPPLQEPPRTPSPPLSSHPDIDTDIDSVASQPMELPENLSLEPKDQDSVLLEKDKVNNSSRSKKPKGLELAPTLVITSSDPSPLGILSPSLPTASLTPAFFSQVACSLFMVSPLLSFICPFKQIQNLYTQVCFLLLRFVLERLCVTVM
# Summary of the method: as §1
# ETV2 = target: T10, ETV2 (Homo sapiens, UniProt O00321 1-342); conditions: protein: recombinant; tags: N-terminal GST; dsDNA, one strand shown
# T10 sequence: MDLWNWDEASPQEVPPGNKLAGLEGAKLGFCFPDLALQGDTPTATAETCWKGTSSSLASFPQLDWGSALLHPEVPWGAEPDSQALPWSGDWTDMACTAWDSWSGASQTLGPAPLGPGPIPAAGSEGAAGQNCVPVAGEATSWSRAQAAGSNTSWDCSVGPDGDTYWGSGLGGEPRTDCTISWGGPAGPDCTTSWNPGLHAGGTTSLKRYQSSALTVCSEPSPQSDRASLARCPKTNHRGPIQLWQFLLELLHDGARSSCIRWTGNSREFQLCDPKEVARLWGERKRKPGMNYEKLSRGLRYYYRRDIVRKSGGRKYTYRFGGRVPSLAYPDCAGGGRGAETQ
# Summary of the method: as §1
# ELF3 = target: T11, ELF3 (Homo sapiens, UniProt P78545 1-371); conditions: protein: recombinant; tags: N-terminal GST; dsDNA, one strand shown
# T11 sequence: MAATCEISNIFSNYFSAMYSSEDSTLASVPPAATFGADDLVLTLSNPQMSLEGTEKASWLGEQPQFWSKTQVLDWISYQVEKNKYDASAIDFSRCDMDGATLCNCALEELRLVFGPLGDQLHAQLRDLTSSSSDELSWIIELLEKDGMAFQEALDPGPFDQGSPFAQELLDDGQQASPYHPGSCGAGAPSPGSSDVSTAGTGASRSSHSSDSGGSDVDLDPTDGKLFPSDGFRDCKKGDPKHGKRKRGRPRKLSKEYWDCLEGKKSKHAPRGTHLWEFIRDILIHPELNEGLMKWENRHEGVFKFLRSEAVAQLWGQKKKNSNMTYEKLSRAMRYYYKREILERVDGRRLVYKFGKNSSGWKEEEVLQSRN
# Summary of the method: as §1
# CRX = CRX (Homo sapiens, UniProt O43186 1-299); conditions: protein: recombinant; tags: N-terminal GST; dsDNA, one strand shown
# Summary of the method: as §1
# ETV1 = ETV1 (Homo sapiens, UniProt P50549 1-477); conditions: protein: recombinant; tags: N-terminal GST; dsDNA, one strand shown
# Summary of the method: as §1
# Chain of ETV1 (P50549 whole entry): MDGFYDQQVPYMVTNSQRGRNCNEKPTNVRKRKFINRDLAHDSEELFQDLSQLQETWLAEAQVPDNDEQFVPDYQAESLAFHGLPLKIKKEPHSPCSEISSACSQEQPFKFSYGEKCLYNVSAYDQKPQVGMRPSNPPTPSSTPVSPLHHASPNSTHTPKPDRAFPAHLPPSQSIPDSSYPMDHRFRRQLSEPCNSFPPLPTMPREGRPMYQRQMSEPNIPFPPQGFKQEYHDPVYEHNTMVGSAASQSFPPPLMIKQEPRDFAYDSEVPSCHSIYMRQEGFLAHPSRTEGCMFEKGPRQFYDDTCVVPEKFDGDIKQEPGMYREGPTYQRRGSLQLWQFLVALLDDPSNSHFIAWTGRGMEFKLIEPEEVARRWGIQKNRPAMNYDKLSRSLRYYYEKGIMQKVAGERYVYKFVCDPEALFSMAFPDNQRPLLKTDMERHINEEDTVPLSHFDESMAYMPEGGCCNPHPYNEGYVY
# Chain of ELF1 (P32519 whole entry): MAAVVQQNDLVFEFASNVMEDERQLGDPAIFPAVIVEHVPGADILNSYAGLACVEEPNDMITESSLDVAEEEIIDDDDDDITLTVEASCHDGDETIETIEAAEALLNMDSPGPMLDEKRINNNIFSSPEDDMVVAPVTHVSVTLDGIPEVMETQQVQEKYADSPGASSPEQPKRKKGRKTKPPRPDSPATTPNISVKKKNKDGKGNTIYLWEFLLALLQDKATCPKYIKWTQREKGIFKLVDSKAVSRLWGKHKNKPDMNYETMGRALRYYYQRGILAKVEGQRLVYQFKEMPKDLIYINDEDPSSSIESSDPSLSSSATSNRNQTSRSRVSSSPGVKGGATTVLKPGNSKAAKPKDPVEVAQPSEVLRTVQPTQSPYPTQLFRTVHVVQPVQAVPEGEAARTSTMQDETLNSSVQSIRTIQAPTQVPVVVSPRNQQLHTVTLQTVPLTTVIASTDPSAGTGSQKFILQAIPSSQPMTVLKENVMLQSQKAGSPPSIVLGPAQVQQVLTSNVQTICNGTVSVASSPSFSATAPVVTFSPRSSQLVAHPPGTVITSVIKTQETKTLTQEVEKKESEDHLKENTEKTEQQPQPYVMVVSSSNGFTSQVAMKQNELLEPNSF
# Chain of ETV5 (P41161 whole entry): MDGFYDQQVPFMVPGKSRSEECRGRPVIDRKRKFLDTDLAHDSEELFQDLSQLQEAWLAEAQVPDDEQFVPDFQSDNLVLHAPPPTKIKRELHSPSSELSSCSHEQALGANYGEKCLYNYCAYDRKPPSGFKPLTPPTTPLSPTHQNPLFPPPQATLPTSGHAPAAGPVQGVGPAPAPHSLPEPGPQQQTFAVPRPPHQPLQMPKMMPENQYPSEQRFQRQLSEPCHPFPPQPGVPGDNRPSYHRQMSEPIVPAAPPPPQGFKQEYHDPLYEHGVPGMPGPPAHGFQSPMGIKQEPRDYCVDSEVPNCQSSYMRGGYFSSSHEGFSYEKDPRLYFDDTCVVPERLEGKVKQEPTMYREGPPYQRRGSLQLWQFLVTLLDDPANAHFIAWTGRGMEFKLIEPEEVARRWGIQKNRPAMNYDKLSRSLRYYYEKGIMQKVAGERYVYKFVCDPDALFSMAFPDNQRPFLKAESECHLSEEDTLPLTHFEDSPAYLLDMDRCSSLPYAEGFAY
# Chain of SPIB (Q01892 whole entry): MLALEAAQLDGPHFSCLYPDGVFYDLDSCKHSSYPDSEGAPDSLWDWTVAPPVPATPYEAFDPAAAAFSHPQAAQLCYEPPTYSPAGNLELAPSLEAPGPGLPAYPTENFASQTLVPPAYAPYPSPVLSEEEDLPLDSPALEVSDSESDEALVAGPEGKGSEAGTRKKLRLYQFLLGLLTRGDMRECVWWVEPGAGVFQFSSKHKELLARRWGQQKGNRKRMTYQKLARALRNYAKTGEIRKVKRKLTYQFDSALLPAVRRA
# Chain of ELF4 (Q99607 whole entry): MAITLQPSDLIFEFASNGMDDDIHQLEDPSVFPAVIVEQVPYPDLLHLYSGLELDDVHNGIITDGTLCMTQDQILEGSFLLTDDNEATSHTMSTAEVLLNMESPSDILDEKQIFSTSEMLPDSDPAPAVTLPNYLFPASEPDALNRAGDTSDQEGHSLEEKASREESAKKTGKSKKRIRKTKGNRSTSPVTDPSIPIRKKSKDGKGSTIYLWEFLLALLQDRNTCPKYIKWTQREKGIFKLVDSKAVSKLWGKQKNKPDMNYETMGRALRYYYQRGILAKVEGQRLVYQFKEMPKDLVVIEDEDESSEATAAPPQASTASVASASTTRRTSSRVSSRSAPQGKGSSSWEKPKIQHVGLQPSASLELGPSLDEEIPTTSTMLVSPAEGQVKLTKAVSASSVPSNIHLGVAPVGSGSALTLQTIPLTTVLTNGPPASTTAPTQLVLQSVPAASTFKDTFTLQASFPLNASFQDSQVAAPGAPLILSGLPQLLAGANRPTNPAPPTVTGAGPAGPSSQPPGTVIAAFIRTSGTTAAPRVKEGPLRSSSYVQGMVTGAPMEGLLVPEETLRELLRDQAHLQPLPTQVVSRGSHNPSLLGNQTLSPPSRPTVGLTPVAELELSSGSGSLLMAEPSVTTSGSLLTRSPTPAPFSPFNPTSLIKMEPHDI
# Chain of HSF1 (Q00613 whole entry): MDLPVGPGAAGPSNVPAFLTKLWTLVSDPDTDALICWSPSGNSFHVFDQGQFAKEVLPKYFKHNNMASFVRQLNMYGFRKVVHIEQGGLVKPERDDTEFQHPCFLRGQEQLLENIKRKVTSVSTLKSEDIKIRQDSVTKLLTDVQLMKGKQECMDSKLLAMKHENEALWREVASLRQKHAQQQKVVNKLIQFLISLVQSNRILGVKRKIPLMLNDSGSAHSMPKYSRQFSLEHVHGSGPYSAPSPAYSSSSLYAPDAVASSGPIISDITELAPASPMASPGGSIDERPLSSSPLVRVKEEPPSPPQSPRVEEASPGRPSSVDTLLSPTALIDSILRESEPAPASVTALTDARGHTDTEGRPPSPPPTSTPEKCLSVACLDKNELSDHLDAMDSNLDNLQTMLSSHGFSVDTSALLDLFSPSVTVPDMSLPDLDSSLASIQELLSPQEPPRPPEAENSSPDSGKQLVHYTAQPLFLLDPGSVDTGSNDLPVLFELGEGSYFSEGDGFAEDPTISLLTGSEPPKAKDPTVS
# Chain of CRX (O43186 whole entry): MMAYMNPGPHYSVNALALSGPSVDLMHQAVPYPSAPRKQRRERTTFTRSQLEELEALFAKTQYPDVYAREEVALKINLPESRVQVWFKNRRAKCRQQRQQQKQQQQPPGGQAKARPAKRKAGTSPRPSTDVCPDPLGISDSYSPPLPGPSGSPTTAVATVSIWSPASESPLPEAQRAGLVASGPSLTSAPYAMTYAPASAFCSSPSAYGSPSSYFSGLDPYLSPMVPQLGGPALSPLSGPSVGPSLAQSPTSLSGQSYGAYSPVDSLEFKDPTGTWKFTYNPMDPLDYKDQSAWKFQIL
sequence,measurement,setting,value
AAATAT,binding signal,FLI1,"1.24 fold enrichment (6-mer frequency, TF over GST control)"
same,binding signal,ELK1,"1.34 fold enrichment (6-mer frequency, TF over GST control)"
same,binding signal,GABPA,"1.33 fold enrichment (6-mer frequency, TF over GST control)"
same,binding signal,ERG,"1.34 fold enrichment (6-mer frequency, TF over GST control)"
same,binding signal,ELF1,"1.37 fold enrichment (6-mer frequency, TF over GST control)"
same,binding signal,EHF,"1.31 fold enrichment (6-mer frequency, TF over GST control)"
same,binding signal,SPI1,"1.32 fold enrichment (6-mer frequency, TF over GST control)"
same,binding signal,SPIB,"1.47 fold enrichment (6-mer frequency, TF over GST control)"
same,binding signal,ELK3,"1.38 fold enrichment (6-mer frequency, TF over GST control)"
same,binding signal,FEV,"1.28 fold enrichment (6-mer frequency, TF over GST control)"
same,binding signal,ETV5,"1.36 fold enrichment (6-mer frequency, TF over GST control)"
same,binding signal,HSF1,"1.29 fold enrichment (6-mer frequency, TF over GST control)"
same,binding signal,SPIC,"1.43 fold enrichment (6-mer frequency, TF over GST control)"
same,binding signal,ELF4,"1.34 fold enrichment (6-mer frequency, TF over GST control)"
same,binding signal,ELK4,"1.24 fold enrichment (6-mer frequency, TF over GST control)"
same,binding signal,ETV2,"1.49 fold enrichment (6-mer frequency, TF over GST control)"
same,binding signal,ELF3,"1.54 fold enrichment (6-mer frequency, TF over GST control)"
same,binding signal,CRX,"1.39 fold enrichment (6-mer frequency, TF over GST control)"
same,binding signal,ETV1,"1.39 fold enrichment (6-mer frequency, TF over GST control)"
